Experimental findings from PubChem BioAssay (NCATS) are described below.

Structures are written as SMILES. Where “and” joins values, the source holds several entries; their conditions need not be identical. Equal entries are not always repeated. Results filed as inconclusive are left out. Calls of active or inactive are those of the source. The call rests on the fitted dose curve; in most records, active means well fitted curve in the direction sought with a large enough effect; inconclusive means small, poorly fitted or top-dose-only effect, or another doubt; inactive means no such curve, though single readings can be large; an effect the other way counts as inactive or inconclusive.

The nature of one assay: Cellular Toxicity (caspase-3) Jurkat (AID 655).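 Further: cells exposed to compound for 16 h at 37 °C before reading.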 The conditions noted are these: Jurkat caspase-3 activation, luminescence, DMSO = 0%, tamoxifen = 100%; at 92.2 µM (top of the series). Put shortly: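 Jurkat cells (5000/well) in complete medium exposed 16 h at 37 C; caspase-3/7 activity read by Caspase-Glo luminescence after 20 min at room temperature. Normalized to DMSO and 100 uM tamoxifen; AC50 from Hill fits.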
For the compound `ClC1=C(Cl)C2(Cl)C3C4CC(C5OC45)C3C1(Cl)C2(Cl)Cl` (configuration not stated), the caspase-3 activation was 28.4% (inactive).

`O=C(O)COc1ccc(Cl)cc1Cl`: the caspase-3 activation was -0.262% (inactive) and -0.585% (inactive).

With `ClC1=C(Cl)C2(Cl)C3C(Cl)C=CC3C1(Cl)C2(Cl)Cl` (configuration not stated), the caspase-3 activation was 5.51% (inactive).

Another assay in a line: Cellular Toxicity (caspase-3) HUV-EC-C (AID 656). As to conditions: HUV-EC-C cells, caspase-3 activation (apoptosis), vehicle = 0, 100 µM tamoxifen = 100%; series mostly up to 92.2 µM; caspase-3 activation: at the top concentration. Put shortly: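 HUV-EC-C cells (1000/well) in complete medium, compound-treated 16 h at 37 °C; caspase-3/7 activity read by Caspase-Glo 3/7 luminescence. Normalized to DMSO (basal) and 100 uM tamoxifen (100%); AC50 from Hill-equation concentration-response fits.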
With `CCNc1nc(Cl)nc(NC(C)C)n1`, the “caspase-3 activation” value is -0.6% (inactive).

For the compound `ClC1=C(Cl)C2(Cl)C3C4CC(C5OC45)C3C1(Cl)C2(Cl)Cl` (configuration not stated), the “caspase-3 activation” value is 2.11% (inactive).

Turning to `CCOCN(C(=O)CCl)c1c(C)cccc1CC`, the “caspase-3 activation” value is -3.15% (inactive).

As for `ClC(Cl)=C(c1ccc(Cl)cc1)c1ccc(Cl)cc1`, the compound was called inactive.

`ClC1=C(Cl)C2(Cl)C3C4C=CC(C4)C3C1(Cl)C2(Cl)Cl` (configuration not stated): the “caspase-3 activation” value is 9.18% (inactive).

Take `O=C(O)COc1ccc(Cl)cc1Cl`: the compound was called inactive.

In the case of `COC(=O)NC(=S)Nc1ccccc1NC(=S)NC(=O)OC`, the “caspase-3 activation” value is 1.25% (inactive).

`C/C=C/c1ccc2c(c1)OCO2`: the “caspase-3 activation” value was -0.94% (inactive).

For `COP(=S)(OC)Oc1ccc([N+](=O)[O-])cc1`, the “caspase-3 activation” value was -3.29% (inactive).

As to `O=S1OCC2C(CO1)C1(Cl)C(Cl)=C(Cl)C2(Cl)C1(Cl)Cl` (configuration not stated), the “caspase-3 activation” value was 14.4% (inactive).

As for `C=CCc1ccc(OC)cc1`, the “caspase-3 activation” value is -3.47% (inactive).

For `ClC1=C(Cl)C2(Cl)C3C(Cl)C=CC3C1(Cl)C2(Cl)Cl` (configuration not stated), the “caspase-3 activation” value is 2.04% (inactive).

Regarding `CNC(=O)O/N=C/C(C)(C)SC`, the “caspase-3 activation” value was 5.93% (inactive).

Regarding `c1ccc(N=Nc2ccccc2)cc1`, the “caspase-3 activation” value is -0.653% (inactive).

As for `CCc1cccc(CC)c1N(COC)C(=O)CCl`, the “caspase-3 activation” value is 0.365% (inactive).

A further assay is described as follows: Cellular Toxicity (caspase-3) SHSY5Y (AID 657). The conditions noted are these: SH-SY5Y caspase-3 activation, DMSO zero, 10 µM staurosporine = 100%; series mostly up to 91.7 µM; caspase-3 activation: at the top concentration. Put shortly:
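SH-SY5Y human neuroblastoma cells, 1500/well, exposed to compound for 16 hours at 37 °C in complete medium. Caspase-3/7 activity read by Caspase-Glo luminescence after 1 hr at room temperature, normalized to DMSO and 10 uM staurosporine; AC50 from Hill fit.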
As to `CCNc1nc(Cl)nc(NC(C)C)n1`, the “caspase-3 activation” value is 2.06% (inactive).

With `ClC1=C(Cl)C2(Cl)C3C4CC(C5OC45)C3C1(Cl)C2(Cl)Cl` (configuration not stated), the “caspase-3 activation” value was 5.86% (inactive).

For the compound `CCOCN(C(=O)CCl)c1c(C)cccc1CC`, the “caspase-3 activation” value was 6.68% (inactive).

For `ClC(Cl)=C(c1ccc(Cl)cc1)c1ccc(Cl)cc1`, the result was inactive.

For the compound `ClC1=C(Cl)C2(Cl)C3C4C=CC(C4)C3C1(Cl)C2(Cl)Cl` (configuration not stated), the “caspase-3 activation” value was 4.07% (inactive).

For `O=C(O)COc1ccc(Cl)cc1Cl`, the compound was called inactive.

In the case of `COC(=O)NC(=S)Nc1ccccc1NC(=S)NC(=O)OC`, the “caspase-3 activation” value was 0.408% (inactive).

For `C/C=C/c1ccc2c(c1)OCO2`, the “caspase-3 activation” value is -0.00441% (inactive).

As for `COP(=S)(OC)Oc1ccc([N+](=O)[O-])cc1`, the “caspase-3 activation” value is -2.36% (inactive).

With `C=CCc1ccc(OC)cc1`, the “caspase-3 activation” value was -0.554% (inactive).

For the compound `ClC1=C(Cl)C2(Cl)C3C(Cl)C=CC3C1(Cl)C2(Cl)Cl` (configuration not stated), the “caspase-3 activation” value is 5.36% (inactive).

Consider `CNC(=O)O/N=C/C(C)(C)SC`, for which the “caspase-3 activation” value was 0.458% (inactive).

Consider `c1ccc(N=Nc2ccccc2)cc1`, for which the “caspase-3 activation” value was 0.394% (inactive).

For the compound `CCc1cccc(CC)c1N(COC)C(=O)CCl`, the “caspase-3 activation” value was 12.4% (inactive).

A further assay is described as follows: Cellular Toxicity (caspase-3) BJ (AID 658). As to conditions: BJ fibroblasts, luminescence, normalized: DMSO 0%, staurosporine 100%; series mostly up to 91.7 µM; caspase-3 activation: at the top concentration. Put shortly:
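Caspase-Glo 3/7 luminescence, read 1 hr after reagent at room temperature, in normal BJ fibroblasts exposed 16 hours at 37 °C. AC50 values from Hill-equation concentration-response, scaled between DMSO basal and 10 uM staurosporine as 100%.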
For the compound `CCNc1nc(Cl)nc(NC(C)C)n1`, the “caspase-3 activation” value was -2.42% (inactive).

`ClC1=C(Cl)C2(Cl)C3C4CC(C5OC45)C3C1(Cl)C2(Cl)Cl` (configuration not stated): the “caspase-3 activation” value was 0.0225% (inactive).

Regarding `CCOCN(C(=O)CCl)c1c(C)cccc1CC`, the “caspase-3 activation” value is 1.59% (inactive).

Take `ClC(Cl)=C(c1ccc(Cl)cc1)c1ccc(Cl)cc1`: the result was inactive.

Regarding `ClC1=C(Cl)C2(Cl)C3C4C=CC(C4)C3C1(Cl)C2(Cl)Cl` (configuration not stated), the “caspase-3 activation” value is 0.26% (inactive).

On to `COC(=O)NC(=S)Nc1ccccc1NC(=S)NC(=O)OC`, for which the “caspase-3 activation” value was -2.11% (inactive).

Turning to `O=S1OCC2C(CO1)C1(Cl)C(Cl)=C(Cl)C2(Cl)C1(Cl)Cl` (configuration not stated), the “caspase-3 activation” value is 0.45% (inactive).

Take `C=CCc1ccc(OC)cc1`: the “caspase-3 activation” value was -0.817% (inactive).

As for `ClC1=C(Cl)C2(Cl)C3C(Cl)C=CC3C1(Cl)C2(Cl)Cl` (configuration not stated), the “caspase-3 activation” value was -0.592% (inactive).

In the case of `c1ccc(N=Nc2ccccc2)cc1`, the “caspase-3 activation” value was -0.101% (inactive).

The next assay in a line: Cellular Toxicity (caspase-3) MRC-5 (AID 659). The conditions noted are these: MRC-5 cells, luminescence, normalized: DMSO 0%, 10 µM staurosporine 100%; series mostly up to 91.7 µM; caspase-3 activation: at the top concentration. An outline of the steps:
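Luminescent Caspase-Glo 3/7 read-out (1 h, room temperature) after a 16 h, 37 °C compound exposure of MRC-5 lung fibroblasts at 1500 cells/well. Concentration-response AC50 from Hill equation; 0% DMSO, 100% 10 uM staurosporine.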
For `CCNc1nc(Cl)nc(NC(C)C)n1`, the “caspase-3 activation” value was -0.289% (inactive).

For `ClC1=C(Cl)C2(Cl)C3C4CC(C5OC45)C3C1(Cl)C2(Cl)Cl` (configuration not stated), the “caspase-3 activation” value is 1.74% (inactive).

Regarding `CCOCN(C(=O)CCl)c1c(C)cccc1CC`, the “caspase-3 activation” value is 3.07% (inactive).

As to `ClC(Cl)=C(c1ccc(Cl)cc1)c1ccc(Cl)cc1`, the call was inactive.

`ClC1=C(Cl)C2(Cl)C3C4C=CC(C4)C3C1(Cl)C2(Cl)Cl` (configuration not stated): the “caspase-3 activation” value is 1.68% (inactive).

Regarding `O=C(O)COc1ccc(Cl)cc1Cl`, the outcome was inactive.

For `COC(=O)NC(=S)Nc1ccccc1NC(=S)NC(=O)OC`, the “caspase-3 activation” value is 0.931% (inactive).

On to `C/C=C/c1ccc2c(c1)OCO2`, for which the “caspase-3 activation” value was 0.809% (inactive).

Turning to `COP(=S)(OC)Oc1ccc([N+](=O)[O-])cc1`, the “caspase-3 activation” value is -0.314% (inactive).

In the case of `O=S1OCC2C(CO1)C1(Cl)C(Cl)=C(Cl)C2(Cl)C1(Cl)Cl` (configuration not stated), the “caspase-3 activation” value is 3.03% (inactive).

Regarding `C=CCc1ccc(OC)cc1`, the “caspase-3 activation” value was 0.0371% (inactive).

`ClC1=C(Cl)C2(Cl)C3C(Cl)C=CC3C1(Cl)C2(Cl)Cl` (configuration not stated): the “caspase-3 activation” value was 1.66% (inactive).

As to `CNC(=O)O/N=C/C(C)(C)SC`, the “caspase-3 activation” value was 0.0526% (inactive).

`c1ccc(N=Nc2ccccc2)cc1`: the “caspase-3 activation” value is 4.37% (inactive).

For `CCc1cccc(CC)c1N(COC)C(=O)CCl`, the “caspase-3 activation” value is 0.577% (inactive).

A short description of the next assay: Cellular Toxicity (caspase-3) Mesangial (AID 660).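 Further: cells exposed to compound for 16 h before the caspase read.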 As to conditions: mesangial cells, normalized: DMSO 0%, 100 µM tamoxifen 100%; series mostly up to 91.7 µM; caspase-3 activation: at the top concentration. Put shortly:
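Seed cells derived from normal human renal glomeruli, incubate 5 h, add compounds across concentrations and incubate 16 h at 37 °C. Caspase 3/7 activation is then quantified by luciferase light, with AC50 derived by Hill modeling.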
Consider `CCNc1nc(Cl)nc(NC(C)C)n1`, for which the “caspase-3 activation” value is -0.488% (inactive).

For the compound `ClC1=C(Cl)C2(Cl)C3C4CC(C5OC45)C3C1(Cl)C2(Cl)Cl` (configuration not stated), the “caspase-3 activation” value was 1.72% (inactive).

For the compound `CCOCN(C(=O)CCl)c1c(C)cccc1CC`, the “caspase-3 activation” value was -0.3% (inactive).

Turning to `ClC(Cl)=C(c1ccc(Cl)cc1)c1ccc(Cl)cc1`, the result was inactive.

Take `ClC1=C(Cl)C2(Cl)C3C4C=CC(C4)C3C1(Cl)C2(Cl)Cl` (configuration not stated): the “caspase-3 activation” value is -0.432% (inactive).

Consider `O=C(O)COc1ccc(Cl)cc1Cl`, for which the compound was called inactive.

As to `COC(=O)NC(=S)Nc1ccccc1NC(=S)NC(=O)OC`, the “caspase-3 activation” value was 0.45% (inactive).

On to `C/C=C/c1ccc2c(c1)OCO2`, for which the “caspase-3 activation” value is 1.23% (inactive).

Turning to `COP(=S)(OC)Oc1ccc([N+](=O)[O-])cc1`, the “caspase-3 activation” value was 1.15% (inactive).

For the compound `O=S1OCC2C(CO1)C1(Cl)C(Cl)=C(Cl)C2(Cl)C1(Cl)Cl` (configuration not stated), the “caspase-3 activation” value was 13.6% (inactive).

As to `C=CCc1ccc(OC)cc1`, the “caspase-3 activation” value was 0.586% (inactive).

On to `ClC1=C(Cl)C2(Cl)C3C(Cl)C=CC3C1(Cl)C2(Cl)Cl` (configuration not stated), for which the “caspase-3 activation” value was -0.383% (inactive).

On to `CNC(=O)O/N=C/C(C)(C)SC`, for which the “caspase-3 activation” value was 0.133% (inactive).

For `c1ccc(N=Nc2ccccc2)cc1`, the “caspase-3 activation” value is 0.287% (inactive).

Turning to `CCc1cccc(CC)c1N(COC)C(=O)CCl`, the “caspase-3 activation” value is -0.0497% (inactive).
